# The entries come from a sample that favours hits as a whole.
# Tgondii IFNg – T. gondii growth inhibition with IFN-gamma, primary screen, cell-based. Toxoplasma gondii growth in IFN-gamma-treated host cells; hits give low values. hit rate 3.8% among 69,000. activity change, negative = inhibition, % (test concentration not listed); in the data active = activity change below about -70%, passing the limit was not always enough;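 also: host cells are HeLa cells infected with Toxoplasma gondii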
# Active calls of the source: *; i = inactive; ! = repeats disagree.
SMILES,Tgondii IFNg
Cc1nc(CN2C[C@@H]3CN(Cc4c(C)noc4C)C[C@H]3C2=O)cs1,-5.3
Cc1ncc(CN2CCC3(CC(N(C)C)C3)C2)cn1 (stereo unspecified),-26.1
C[C@@]1(CO)[C@H](O)CC[C@@]2(C)[C@H]1CC[C@H]1C[C@@H]3C[C@@]12CC[C@]3(O)CO,-85.9*
CO[C@H]1[C@H](O)[C@@H](O[C@H]2CC[C@]3(C=O)C4CC[C@]5(C)[C@@H](C6=CC(=O)OC6)CC[C@]5(O)C4CC[C@@H]3C2)O[C@@H](C)[C@@H]1O (stereo partly specified),-83.1*
Fc1cnc(N2CCN(CC3CC3)c3ncccc3C2)nc1,i
Cc1nc(CN2CCOCC23CCNCC3)cs1,9.4
COCCN1CCN(C2CCOC2)Cc2cccnc21 (stereo unspecified),-13.2
O=c1[nH]c2ccc(Cl)cc2c(N[C@@H]2CN3CCC2CC3)c1-c1nc2ccccc2[nH]1,-75.7*
Cc1noc(C)c1CN1CCO[C@H]2CN(Cc3cccs3)C[C@@H]21,324.8
CC[C@@H]1[C@@H](C)O[C@@](O)([C@@H](C)[C@H](O)[C@H](C)[C@H]2OC(=O)/C=C/C=C/[C@H](C)[C@H]([C@@H](C)[C@@H](O)[C@H](C)[C@@]3(O)C[C@@H](O[C@H]4C[C@H](O)[C@H](O)[C@H](C)O4)[C@H](CC)[C@@H](C)O3)OC(=O)/C=C/C=C/[C@H]2C)C[C@H]1O[C@H]1C[C@H](O)[C@H](O)[C@H](C)O1,-74.8*
O=C(c1cccs1)N1CCN2CC(OCc3cccnc3)CC2C1 (stereo unspecified),-19.6
C/C=C(\C)C(=O)N[C@@H](c1ccccc1)[C@@H](O)C(=O)O[C@H]1C[C@@]2(O)[C@@H](OC(=O)c3ccccc3)[C@@H]3[C@]4(OC(C)=O)CO[C@@H]4C[C@H](O)[C@@]3(C)C(=O)[C@H](OC(C)=O)C(=C1C)C2(C)C,-89.1*
c1ccc([C@H]2CN(Cc3ccccn3)[C@@H]3C4CCN(CC4)[C@H]23)cc1,-0.8
Cc1cccc(CN2C(=O)C[C@H]3[C@H]2CCN3Cc2cccs2)n1,-92.8*
Cc1c(C(=O)c2cccc3ccccc23)c2cccc3c2n1[C@H](CN1CCOCC1)CO3,-90.1*
O=C(NCC1CCOCC1)c1cnc(Nc2ccc(Cl)cc2Cl)nc1C(F)(F)F,-73.8*
CCCN1CCN(CCN(C)C)c2ncccc2C1,-50.8
Cc1oc(-c2ccccc2)nc1CN1C(=O)CN=C(c2ccc(F)cc2)c2c1sc(C)c2C,-40.1
COc1ncccc1CN1C[C@H]2COC[C@@]2(C(=O)N(C)C)C1,3.0
CCN(CC)C(=O)C1=NOC2(CCNC2)C1 (stereo unspecified),-57.5
CCN1C[C@H]2[C@H](OC)CCN(C(=O)Cc3cccc(OC)c3)[C@H]2C1,-0.1
COCc1cncc2c1CCN(CC(C)C)C2,-2.4
CCc1ccc(NC(=O)c2cc3cccnc3n(Cc3ccccc3)c2=O)cc1,54.4
O=C(Nc1cccnc1)c1cc2cccnc2n(Cc2ccc(F)cc2)c1=O,64.9
CNC(=O)[C@H]1C[C@H]2CCN(Cc3c(C)noc3C)C[C@H]2O1,1.5
SMILES,Tgondii IFNg
Fc1cnc(N2CCN3C[C@H](OCC4CC4)C[C@@H]3C2)nc1,-2.7
O=C(O)c1ccccn1.O=C(O)c1ccccn1.O=C(O)c1ccccn1.[Cr],11.0
CCCn1ncc(C(=O)N(Cc2ccc3c(c2)OCO3)C2CC2)c1C,-15.5
c1nc(N2CCOCC2)nc2c1COCC21CCN(CC2CC2)C1 (stereo unspecified),-6.9
c1ccc(OCC2CC3OCCN(Cc4cccs4)C3C2)nc1 (stereo unspecified),-1.8
C1CC2(CCN1)CC(N1CCOCC1)CO2 (stereo unspecified),18.0
C[C@@H]1O[C@@H](O[C@@H]2C[C@@H](O)[C@]3(CO)[C@H]4[C@H](O)C[C@]5(C)[C@@H](C6=CC(=O)OC6)CC[C@]5(O)[C@@H]4CC[C@]3(O)C2)[C@H](O)[C@H](O)[C@H]1O,-81.2*
COC(=O)c1ccc(/C=C/C(=O)C2C(=O)N(C)C3(C)CC2c2cc(Cl)ccc2O3)cc1 (stereo unspecified),0.6
COCc1cncc2c1CCN(C1CCOC1)C2 (stereo unspecified),-109.2*
C[N@@+]1(CC2CC2)CC[C@]23c4c5ccc(O)c4O[C@H]2C(=O)CC[C@]3(O)[C@H]1C5,20.7
CCCCc1ccc(NC(=O)c2cc3cccnc3n(Cc3ccc(F)cc3)c2=O)cc1,90.4
O=c1c2ccccc2nc(/C=C/c2ccc(Cl)cc2)n1-c1cccc(C(F)(F)F)c1,-68.1
CC[C@H]1CN2CCC1C[C@@H]2[C@H](O)c1ccnc2ccc(OC)cc12 (stereo partly specified),-79.1*
c1ccc(CN2CC[C@H]3[C@@H]2CCN3Cc2cccs2)nc1,-13.5
O=C(NC(=S)Nc1cc(C(F)(F)F)cc(C(F)(F)F)c1)Oc1ccccc1,-97.7*
N#Cc1cccc(NC2COC3(CCN(Cc4ccoc4)C3)C2)n1 (stereo unspecified),-32.6
OC[C@@H]1CCCN2CCCC[C@H]12,14.8
C[C@]12CC[C@H]3[C@@H](CC[C@]4(O)C[C@@H](O)CC[C@]34C=O)[C@@]1(O)CC[C@@H]2C1=CC(=O)OC1,-63.3
CC(C)[C@@]1(NC(=O)[C@@H]2C[C@@H]3c4cccc5[nH]cc(c45)C[C@H]3N(C)C2)O[C@@]2(O)[C@@H]3CCCN3C(=O)[C@H](Cc3ccccc3)N2C1=O,-65.9
C[C@@H]1CN2CCCC2CN1Cc1cnc(N2CCOCC2)nc1 (stereo partly specified),59.6
C[C@@H]1C[C@@H]2CN(Cc3ccncc3)C[C@@H]2O1,-6.1
CCOc1ccccc1NC(=O)c1cc2cccnc2n(Cc2ccc(F)cc2)c1=O,4.9
C#CCOc1ccc(CN2C3CCC2CC(O)(c2ccc(OC)cc2)C3)cc1 (stereo unspecified),-2.8
COCCN1CCC2(COCc3cnc(N4CCOCC4)nc32)C1 (stereo unspecified),-90.5*
CC(C)CN1CCC2(COCc3cnc(N(C)C)nc32)C1 (stereo unspecified),6.0
SMILES,Tgondii IFNg
CN(C)C(=O)C1OC2(CCNCC2)c2ccccc21 (stereo unspecified),97.6
Fc1cnc(N2CCC3(CC2)CNCc2ccccc23)nc1,-84.2*
C1C[C@H]2CNC[C@]2(COCC2CCOCC2)C1,-60.8
COc1ccc(C(=O)c2c(C)n(CCN3CCOCC3)c3cc(I)ccc23)cc1,7.4
CN1Cc2ccccc2[C@@H]2c3cccc4[nH]cc(c34)C[C@H]21,-78.1*
CN1C(=O)CN=C(c2ccccc2)c2cc(Cl)ccc21,-1.8
Cc1cccc(CN2CCC3OCCCC3(COCC3CC3)C2)n1 (stereo unspecified),6.2
Cc1cccc(C2=NCC(=O)N(CC(=O)N3CCCCCC3)c3sc4c(c32)CCC4)c1,-30.9
CO[C@@H]1CCN(Cc2ccoc2)[C@H]2CN(Cc3ccncc3)C[C@@H]12,-1.9
CN1C[C@@H]2OCC[C@@H]2[C@H](C(=O)NCc2cccnc2)C1,9.0
CCn1c(CC2CCN(C(=O)C3C(C)(C)C3(C)C)CC2)n[nH]c1=O,2.8
CC1CCN(CC(C)(C)CN2C3CCC2CC(O)(c2ccc(F)cc2)C3)CC1 (stereo unspecified),7.7
COc1cccc(CC(C)NCc2csc(C)n2)c1 (stereo unspecified),0.6
COc1ccccc1CC(C)N(C)C(=O)Cc1csc(C)n1 (stereo unspecified),-10.0
O=C(NCc1c(F)cccc1F)c1cc2cccnc2n(Cc2ccc(Cl)cc2)c1=O,23.1
O=C(Nc1ccc(F)cc1)c1cc2cccnc2n(Cc2ccccc2)c1=O,90.7
CN(C)C(=O)CN1CCC2C1CC(=O)N2Cc1cccnc1 (stereo unspecified),6.2
Cc1ccc(CN2CC[C@H]3[C@@H]2CCN3C(=O)Cc2cccc(F)c2)o1,-5.0
c1ccc(COC2CC3CN(Cc4cccs4)CCN3C2)nc1 (stereo unspecified),-5.3
C=CCN1CC[C@@H]2[C@@H]1CCN2C(=O)c1cncc(C)c1,-98.4*

# Assay outcomes deposited in PubChem by Broad Institute.
